This is a sample that favours compounds with a hit; in the whole collection about 3.7% have one here.
Anthrax LF inh2 = Bacillus anthracis LF protease inhibitors, primary screen, biochemical, multiplex microsphere, MLPCN library. Lethal factor (Bacillus anthracis), P15917. multiplex microsphere protease cleavage assay. inhibition, % at 10 µM. 0.12% of 360,000 active
BoNT-A LC inh2 = BoNT/A light chain protease inhibitors, primary screen, biochemical, flow cytometry, MLPCN library. multiplex microsphere protease substrate cleavage. inhibition, % at 10 µM. 0.17% of 360,000 active
BoNT F protease = BoNT/F light chain protease inhibitors, primary screen, biochemical, flow cytometry, MLPCN library; Multiplex microsphere protease cleavage assay; 0.22% of 360,000 active; inhibition, % at 10 µM; AID 588497, 2011; Botulinum neurotoxin type F light chain protease (Clostridium botulinum); in the data active = inhibition above about 35%, passing the limit was not always enough; inconclusive = no clear call, values can overlap the other calls
MazF activator = activators of E. coli MazEF toxin-antitoxin RNase, primary screen, biochemical, fluorescence, uHTS | FAM/BHQ RNA-DNA oligo cleavage fluorescence, 5 h | activation, % at 20 µM | 0.32% of 350,000 active; in the data active = activation above about 50%
Bead autofluor = counter-screen for toxin protease inhibitors: compound fluorescence | AID 624483 | compound autofluorescence counterscreen, microsphere flow cytometry; hits give high values | fluorescence intensity (concentration not given with the values) | 3.1% of 360,000 active; in the data active = fluorescence intensity above about 16000; inconclusive = no clear call, values can overlap the other calls
Large screens that a line does not name were inactive; ! = not confirmed by another sample. Rule as the data show it, unless noted: active = inhibition above about 30%; inconclusive = no clear call, values can overlap the other calls; inactive = below that.

COc1ccc(C)cc1NC(=O)Nc1ccc(Br)cn1	Bead autofluor 18723
Cc1ccc(S(=O)(=O)N[C@@H](CC(C)C)C(=O)NCc2ccco2)cc1	BoNT-A LC inh2 inconclusive, Bead autofluor 23101
CCOc1ccccc1C(=O)N1CCN(c2cccc(Cl)c2)CC1	Bead autofluor 20455
Cn1c(SCCOc2ccc(Cl)cc2)nnc1-c1ccncc1	Bead autofluor 23566
Cc1ccc2c(CC(=O)Nc3ccc4nc(N5CCOCC5)sc4c3)coc2c1	none
OC(c1ccc(F)c(F)c1)c1ncc(-c2ccccc2F)[nH]1 (stereo not given)	none (no result: MazF activator)
CC1(C)CC(=O)C2=C(C1)N(c1ccc(F)cc1)C(=O)C2(O)C(F)(F)F (stereo not given)	Bead autofluor 22420
O=C1NCCCCC1NS(=O)(=O)c1ccccc1 (stereo not given)	none
CCC(=NCCCN(CC)CC)c1c(O)n(C2CCCCC2)c(=O)[nH]c1=O	Bead autofluor 25763
O=C(CN1CCC(NC(=O)Nc2ccc(F)cc2)CC1)Nc1ccccc1[N+](=O)[O-]	none
O=C(COc1ccccc1Cl)N1CCN(c2ncccn2)CC1	Bead autofluor 22968
Cc1cc(C)cc(N=c2c([N+](=O)[O-])nn(-c3cccc(Cl)c3)n2O)c1	Bead autofluor 22853
CN(CCc1ccccc1)C(=O)c1ccc(NC(=O)Cc2ccc(NC(=O)C3CCN(C(=O)c4ccccc4)CC3)cc2)cc1	none
COc1ccc(N(CC(=O)Nc2ccccc2C(=O)NCCc2ccccc2)S(C)(=O)=O)cc1OC	Bead autofluor 21907
Cc1ccc(S(=O)(=O)NC(C)(C)C)cc1C(=O)OCC(=O)N1CCCC1=O	Bead autofluor inconclusive
CCOC(=O)/C=C1\SCC(=O)N1CC(=O)c1ccc[nH]1	Bead autofluor 21362
CCCCn1c(O)c(C(C)=NC(Cc2c[nH]c3ccccc23)C(=O)OC)c(=O)[nH]c1=O (stereo not given)	Bead autofluor 20728
Cc1c(Cl)cccc1NC(=O)CCC(=O)NNC(=O)c1ccco1	Bead autofluor 16503
O=C(c1ccncc1)N1CCN(C(=O)c2ccncc2)CC1	Bead autofluor 22332
CC1=CC(C)(C)N2C(=O)C3(SCC(=O)N3c3ccc(O)cc3)c3cc(C)cc1c32 (stereo not given)	Bead autofluor 20630
O=S(=O)(c1ccccc1)c1cnc(-c2cccnc2)nc1-c1ccccc1	Bead autofluor 22391
CC(NS(=O)(=O)c1ccccc1)C(N)=O (stereo not given)	Bead autofluor 17096
CCOc1ccc(NCC(=O)Nc2ccc(Cl)cc2C)cc1	Bead autofluor 19405
CCOC(=O)[C@]12CCCC=C1N(Cc1ccc3c(c1)OCO3)C(=O)[C@H](CC(=O)NCCC(C)C)C2	none (no result: MazF activator)
O=C(NCCC1=CCCCC1)C1CCN(S(=O)(=O)N2CCOCC2)CC1	Bead autofluor 20881
Cc1cc(-c2c(C(=O)N3CCOCC3)c(C)nn2-c2cccc(C(F)(F)F)c2)no1	BoNT-A LC inh2 inconclusive, BoNT F protease inconclusive
CCOc1ccc(N/C=C/C(=O)c2ccc(C)cc2)c([N+](=O)[O-])c1	none
O=C(Nc1ncn[nH]1)c1ccc(Cl)c(Cl)c1	none
Cc1ccc(-n2c(CSc3nc(C)cc(C)n3)nnc2SCC(=O)NCc2ccco2)cc1	BoNT-A LC inh2 inconclusive, Bead autofluor 22159
C=CCN(c1ccc(C(=O)Nc2ccc(C)cc2)cc1)S(C)(=O)=O	none
CN(C)CCNC(=O)c1cc2cc(Br)ccc2oc1=O	none
CCN(CC)CCCN(Cc1cc2cc3c(cc2[nH]c1=O)OCO3)C(=S)NCCCN(C)C	BoNT F protease inconclusive
COc1ccc(/C=C2\SC(=S)N(CCCC(=O)Nc3ccccn3)C2=O)cc1OC	BoNT-A LC inh2 39
COc1ccc(C2CCc3cc(OC)c(OC)cc3C2NC=O)cc1OC (stereo not given)	none
O=C(Nc1ccc(C2CCCCC2)cc1)C1CCCN(c2ncccn2)C1 (stereo not given)	BoNT-A LC inh2 inconclusive, Bead autofluor 22140
CCOc1cc(Br)ccc1S(=O)(=O)N1CC(C)OC(C)C1 (stereo not given)	Bead autofluor 20570
Cc1ccc(S(=O)(=O)NC(=O)Nc2cccc(S(=O)(=O)N(C)C)c2)cc1	Bead autofluor inconclusive
Cc1nn(CC(=O)NNC(=O)c2cccc(Br)c2)c(C)c1[N+](=O)[O-]	none
Cc1ccc(S(=O)(=O)N2CCCC2C(=O)Nc2nc3ccccc3s2)cc1 (stereo not given)	Bead autofluor 20751
Cc1ccc(NC(=O)c2ccc(NCc3ccco3)c([N+](=O)[O-])c2)cc1Cl	MazF activator 334
CCOC(=O)c1cc(C)sc1N1C(=O)C2C3C=CC(C3)C2C1=O (stereo not given)	Bead autofluor 24106
CCOCCc1nnc(NC(=O)C(C)Oc2ccccc2)s1 (stereo not given)	none
O=C(/C=C/c1ccccc1Cl)NCCc1ccccc1	BoNT-A LC inh2 inconclusive, Bead autofluor 21242
CC(=O)c1ccc(OC(C)C(=O)OCC(=O)NCCc2ccccc2)cc1 (stereo not given)	Bead autofluor inconclusive
Cc1cccc(N2C(=O)C(O)=C(C(=O)c3cccs3)C2c2ccc(C(C)C)cc2)n1 (stereo not given)	none
Cc1cc(C)n(-c2nc(NCCC(C)C)c3c4c(sc3n2)COC(C)(C)C4)n1	Bead autofluor 19196
Cc1ccc(C2=NN(S(C)(=O)=O)C(c3cccs3)C2)cc1 (stereo not given)	Bead autofluor inconclusive
CCCC(=O)N1CCN(c2nc3ccccc3s2)CC1	none
CC12C=CC(=O)C=C1CCC1C2C(O)CC2(C)C1CCC2(O)C(=O)CO (stereo not given)	none
CC1(C(=O)Nc2cnc3ccccc3c2)CCN1CCOc1ccccc1 (stereo not given)	none (no result: MazF activator)
CC(=O)c1cccc(N2C(=O)CC(N3CCN(S(=O)(=O)c4ccc(Cl)cc4)CC3)C2=O)c1 (stereo not given)	none
O=C(CSc1ccc(Cl)cc1)Nc1cccc(-c2nc3ccccc3[nH]2)c1	none
CC(=O)C1=CCC(c2ccccc2)N(S(=O)(=O)c2ccccc2)C1 (stereo not given)	none (no result: MazF activator)
Cc1ccc(S(=O)(=O)CCSc2ccc(C(F)(F)F)cn2)cc1	Anthrax LF inh2 inconclusive, BoNT F protease 36
Cc1ccc2ccc(C3C(=O)c4ccccc4C3=O)nc2c1	MazF activator 85
O=C(Nc1ccc(O)cc1)C1CC=CCC1 (stereo not given)	BoNT-A LC inh2 inconclusive, Bead autofluor 18689
CCn1c(COc2ccc(C)cc2)nnc1SCc1nc2ccccc2[nH]1	Bead autofluor 19776
CC1(C(=O)Nc2nccs2)Cc2ccccc2C(=O)O1 (stereo not given)	none
O=C(CN1c2cccc3cccc(c23)S1(=O)=O)N1CCOCC1	Bead autofluor 16664
CC1CN(CC(=O)Nc2nc3ccccc3s2)CC(C)O1 (stereo not given)	none
CN1CCN(C(=O)CCCOc2ccc(Cl)cc2Cl)CC1	Bead autofluor 17214
CC(C)Oc1ccc(C(=O)Nc2cc(S(=O)(=O)N3CCOCC3)ccc2N2CCOCC2)cc1	none
